Autophagy HCS = alters autophagy in cells; MEF GFP-LC3 puncta imaging; test concentration mostly 10 µM; calls only at 10 µM (by protocol); 0.98% of 190,000 active; AID 463193;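 active = percentage of spot-positive cells more than 3 SD above its plate mean, without a fluorescence outlier flag or 80% toxicity; inconclusive = no clear call, values can overlap the other calls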
NCF1 inh = p47phox (human) inhibition; p47phox/p22phox peptide binding, fluorescence polarization, 2 h; 0.53% of 220,000 active; inhibition, % at 24.7 µM;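 active = inhibition above about 30%, limit read from the data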
Target sequence (P14598 whole entry, looked up): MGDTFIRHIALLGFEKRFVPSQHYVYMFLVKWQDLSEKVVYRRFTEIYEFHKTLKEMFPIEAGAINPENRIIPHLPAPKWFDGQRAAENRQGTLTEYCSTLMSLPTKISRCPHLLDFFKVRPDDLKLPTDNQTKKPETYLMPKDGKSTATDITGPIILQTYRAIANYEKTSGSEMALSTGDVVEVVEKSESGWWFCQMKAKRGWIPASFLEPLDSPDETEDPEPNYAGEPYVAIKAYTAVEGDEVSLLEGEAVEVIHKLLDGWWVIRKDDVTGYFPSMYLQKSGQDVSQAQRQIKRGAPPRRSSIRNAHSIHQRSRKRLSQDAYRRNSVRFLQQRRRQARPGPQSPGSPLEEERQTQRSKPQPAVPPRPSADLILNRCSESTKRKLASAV
Ins promoter up = MIN6 insulin promoter up-regulation | MIN6 insulin promoter-GFP reporter, high-content imaging; stronger effect = higher value | z-score at 5 µM | 0.3% of 190,000 active | AID 1625;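 active = z-score above 3 at 5 µM with at least 500 cells counted in the well; inconclusive = wells under 500 cells, flagged as cytotoxic or low count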
DTT redox prof = compounds producing H2O2 with reducing agent – biochemical, NIH compound library profiling, artefact control for MLSCN library redox annotation, primary screen | DTT-dependent redox cycling H2O2, phenol red/HRP absorbance; 100% = 100 µM peroxide control, 0% = buffer | activation, % at 10 µM | 0.03% of 200,000 active;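 active = activation of at least 50% relative to the plate's high and low controls in the primary single-dose screen; inactive = activation below 50%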;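 also: compound incubated with DTT at 0.8 mM final as the reducing agent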
HMGR II inh = E. faecalis class II HMG-CoA reductase inhibition. inhibition, % at 10 µM. purified E. faecalis HMGR, NADPH absorbance 340 nm kinetic. 0.41% of 190,000 active. AID 1066;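 active = inhibition above a set limit, the median over all tested compounds plus 3 SD, cut at about 9.5% in these data; inconclusive = no clear call, values can overlap the other calls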;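 also: enzyme runs in reverse so mevalonate oxidation gives rising NADPH absorbance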
Arbovirus anti = blocks arbovirus infection. arbovirus infection cell-based antiviral screen. 0.37% of 200,000 active. inhibition, % at 10 µM; in the data active = inhibition above about 30%
Of the large screens only hits and unclear results are named; the others gave an inactive call. Rows were chosen to be rich in hits. Some 2.2% of all compounds tested hit in one or more screens of this group.

COc1ccc([N+](=O)[O-])cc1NC(=O)COC(=O)c1ccccc1O	none (no result: Autophagy HCS, DTT redox prof, HMGR II inh, Arbovirus anti)
CCOc1cc(N2CCOCC2)c(OCC)cc1NS(=O)(=O)c1ccc(Cl)s1	NCF1 inh 59 (no result: Autophagy HCS)
O=C(COc1ccc([N+](=O)[O-])cc1)N/N=C/c1cc([N+](=O)[O-])ccc1N1CCOCC1	none
N=c1c2c(n(Cc3ccc([N+](=O)[O-])cc3)c3c1CCC3)CCCC2	Autophagy HCS active
Cc1cccc(CC2S/C(=N/c3ccccn3)NC2=O)c1 (centres undefined)	Autophagy HCS active
COc1ccccc1NC(=O)COc1ccc(C(=O)NC2CCCc3ccccc32)cc1OC (centres undefined)	none (no result: NCF1 inh)
COc1ccc2cc3cc(C(=O)NCCN4CCc5ccccc5C4)oc3nc2c1	none (no result: Ins promoter up)
O=C(Nc1ccccc1N1CCN(c2ccccc2)CC1)C12CC3CC(CC(C3)C1)C2	Autophagy HCS active
O=C1c2ccccc2NC(c2ccccn2)N1c1ccccc1F (centres undefined)	none (no result: Ins promoter up)
CCn1c(SCc2nc3ccccc3[nH]2)nnc1-c1cccs1	Autophagy HCS active
CCCOc1ccc(N2CC(C(=O)Nc3ccc(N4CCOCC4)cc3)CC2=O)cc1 (centres undefined)	none
O=c1oc(/C=C/c2ccccc2)nc2sc3c(c12)CCC3	Arbovirus anti 66.2
COc1ccccc1-c1nnc(Nc2nc3c(OC)cccc3s2)o1	none (no result: Ins promoter up)
O=C(COc1ccccc1-c1ccccc1)N/N=C/c1cccc2ccccc12	Autophagy HCS active
COc1cccc(/C=N/NC(=O)CCn2cnc3ccccc32)c1	Ins promoter up 3.74 (no result: Autophagy HCS, DTT redox prof, HMGR II inh, Arbovirus anti)
Cn1cc([N+](=O)[O-])c(C(=O)Nc2ccc(C3CCCCC3)cc2)n1	HMGR II inh 11
CCN1/C(=C/c2ccc3cc(C)ccc3[n+]2CC)Sc2cc(C)c(C)cc21	Autophagy HCS active, Ins promoter up inconclusive
CCN(CC)N=Nc1ccc(S(N)(=O)=O)cc1	HMGR II inh 10
CC(C)C(=O)Nc1nnc(SCC(=O)N2c3ccccc3CC2C)s1 (centres undefined)	Arbovirus anti 39
CCOC(=O)C1=C(C)Nc2ccc(C)cc2S1	none
COc1ccc2nc(/N=C/c3c(C)[nH]n(-c4ccc(C)cc4)c3=O)sc2c1	NCF1 inh 33.9
Cc1ccc(-n2c(C)cc(/C=N/NC(=O)c3ccncc3)c2C)c(C)c1	none
O=C(Nc1ccc2nc(-c3ccccn3)[nH]c2c1)C1CCCCC1	NCF1 inh 40
Cc1nc(SCC(=O)Nc2nc3ccccc3s2)c(C#N)c(C)c1C	none
COc1ccc(C(=O)OCC(=O)Nc2ccc([N+](=O)[O-])cc2OC)c(O)c1	Autophagy HCS active
COc1ccc(N2C(=O)N(Cc3cccc(F)c3)c3ccccc3S2(=O)=O)cc1	none
Cc1ccc(N=Cc2nc(-c3ccc(C)cc3)oc2O)cc1	none (no result: NCF1 inh)
COC(=O)C1=C(C)N(CCc2ccc(OC)cc2)C(=O)C1	NCF1 inh 91.8
CCOc1ccc(NC(=O)/C=C/c2ccc(OC)cc2)c([N+](=O)[O-])c1	Autophagy HCS active
COC(=O)c1ccc2c(=O)[nH]c(CSc3nc(C)cs3)nc2c1	Autophagy HCS active
CC1Cc2ccccc2N1C(=O)CSc1ccccc1 (centres undefined)	Arbovirus anti 30
O=C(NCc1ccccc1)c1onc(CSc2ccccn2)c1C(=O)NCc1ccccc1	none (no result: Autophagy HCS, DTT redox prof, HMGR II inh, Arbovirus anti)
O=C(Nc1ccc2c(c1)nc1n2CCOC1)c1ccco1	none
O=c1oc(-c2cc3ccccc3o2)nc2sc3c(c12)CCCC3	Arbovirus anti 77.9
COc1cc(SC)ccc1C(=O)Nc1ccc(Br)cn1	none (no result: Autophagy HCS, DTT redox prof, HMGR II inh, Arbovirus anti)
CCOc1ccc(N/C=C/C(=O)c2ccc(C)cc2)c([N+](=O)[O-])c1	NCF1 inh 36.8
COc1cc(OC)cc(C(=O)NCc2cc(C)nc3ccccc23)c1	none
COc1ccc(C[C@H]2CN3C(=NC[C@@H]3Cc3ccccc3)N2CCNC(=O)c2ccc(C)c(Br)c2)cc1	Autophagy HCS active
Oc1oc(-c2ccccc2)nc1C=Nc1ccccc1	NCF1 inh 44 (no result: Ins promoter up)
CCOC(=O)Cn1nc2sc3ccccc3n2c(=O)c1=O	none (no result: Autophagy HCS, DTT redox prof, HMGR II inh, Arbovirus anti)
Cc1cc(/C=c2\sc3nc4ccccc4n3c2=O)c(C)n1-c1ccc(C(=O)O)cc1	Arbovirus anti 37
CC1(C)CC(NC(=O)Cc2ccccc2[N+](=O)[O-])CC(C)(C)N1	none
ON/C=N/C(=S)Nc1ncc(C(F)(F)F)cc1Cl	HMGR II inh 18
COc1ccc(C2C(C(=O)N3CCOCC3)CCC(=O)N2c2ccc(OC)cc2)cc1 (centres undefined)	Ins promoter up 3.7
COc1ccc(-c2nnc(SCC(=O)Nc3sc4c(c3C#N)CCCC4)n2-c2ccccc2)cc1	Autophagy HCS active
COc1ccc2cc(/C(C)=N/NC(=S)Nc3cc(S(=O)(=O)N4CCOCC4)ccc3N3CCOCC3)ccc2c1	Autophagy HCS active
COc1ccc(C(=O)/C=C/Nc2ccc([N+](=O)[O-])cc2C)c(OC)c1	Autophagy HCS active
c1ccc(CC2=NCCN2)cc1	NCF1 inh 54
C[C@H]1CC[C@H]2C(=O)N3[C@H](c4ccccc4Br)[C@@H](C)CC[C@H]3C(=O)N2[C@@H]1c1ccccc1Br	Autophagy HCS active
CCc1cccc(CC)c1NC(=S)N(CCN(C)C)C(C)c1cccnc1 (centres undefined)	none (no result: Ins promoter up)
C#CCOCCOCCOCCNc1nc(N2CCN(C(=O)[C@H](Cc3cc4ccccc4[nH]3)n3cc([C@@H](N)Cc4ccc(O)cc4)nn3)CC2)nc(N2CCN(C(=O)[C@H](Cc3cc4ccccc4[nH]3)n3cc([C@@H](N)CC(C)C)nn3)CC2)n1	NCF1 inh 73 (no result: Autophagy HCS, Ins promoter up, DTT redox prof, HMGR II inh, Arbovirus anti)
CC1(C)CC(=O)C(=CN2CCOCC2)C(=O)C1	none
O=c1[nH]ncc2c3ccccc3n(Cc3cccc(Cl)c3)c12	HMGR II inh 15.6
CCOC(=O)/C(C#N)=C/c1ccc(OC)c(OC)c1	none
CCCCNC(=O)C1CCN(S(=O)(=O)N2CCCCCC2)CC1	none
O=C(N=Nc1c(O)n(Cc2ccccc2)c2ccccc12)c1ccc(O)cc1	none
O=C(N/N=C/C(Cl)=C\c1ccccc1)c1cnccn1	none
Cc1cc(C)c2cc(CN(Cc3cccnc3)C(=O)c3ccc(F)cc3)c(Cl)nc2c1	Arbovirus anti 91
CCOc1ccccc1N1CC(C(=O)Nc2nccs2)CC1=O (centres undefined)	none
COC(=O)Oc1nsnc1N1CCOCC1	none (no result: Ins promoter up)
CCc1ccc(NC(=O)N(Cc2ccco2)C(C)c2cccs2)cc1 (centres undefined)	none
CCC(Sc1ccc2nnc(-c3ccc(F)cc3)n2n1)C(=O)OC (centres undefined)	none
Cc1cc(C(=O)COc2ccc(F)cc2Br)c(C)n1C	HMGR II inh 9.6
Cc1cccc(-c2cc3nc4c(c(NCc5ccco5)n3n2)CCCC4)c1	none
CCCN1C(=O)/C(=C/c2c(N3CCNC(=O)C3CC(=O)OC)nc3c(C)cccn3c2=O)SC1=S (centres undefined)	Ins promoter up 6.5 (no result: Autophagy HCS, DTT redox prof, HMGR II inh, Arbovirus anti)
NNC(=O)C1CC1c1ccc(Cl)cc1 (centres undefined)	HMGR II inh 19

From PubChem
